Screening results as filed in PubChem.
HTR5A ag: HTR5A agonists in luminescence cell assay, primary screen, counter-screen for OPRM1-OPRD1 heterodimer agonist project, full-deck HTS. cell-based. hit rate 0.61% among 340,000. 5-hydroxytryptamine receptor 5A (Homo sapiens), P47898. activation, % at 9.3 µM; in the data active = activation mostly above about 9.5%, no sharp cut-off; inactive = mostly below about 7.6%;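 note: 0% = cells with vehicle only and 100% = reference agonist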
Target sequence (P47898 whole entry, looked up): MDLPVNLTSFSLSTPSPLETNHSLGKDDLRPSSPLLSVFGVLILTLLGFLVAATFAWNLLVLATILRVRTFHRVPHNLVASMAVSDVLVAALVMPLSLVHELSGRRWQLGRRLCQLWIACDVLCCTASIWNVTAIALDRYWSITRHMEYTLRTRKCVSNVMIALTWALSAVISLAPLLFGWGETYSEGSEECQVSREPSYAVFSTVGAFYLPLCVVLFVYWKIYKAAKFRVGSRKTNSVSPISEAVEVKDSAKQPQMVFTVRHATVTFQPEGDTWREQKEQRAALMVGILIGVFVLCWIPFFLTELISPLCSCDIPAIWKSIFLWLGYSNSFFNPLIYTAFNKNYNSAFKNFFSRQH
MOR-DOR ag-1: agonists of OPRM1-OPRD1 heterodimerization, primary screen, cell-based, luminescence | cells | Mu-type opioid receptor (Homo sapiens) + Delta-type opioid receptor (Homo sapiens), … | hit rate 0.3% among 340,000 | activation, % at 9.3 µM;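 note: 0% = vehicle-treated cells and 100% = reference agonist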
HTR5A inv ctr: HTR5A inverse agonists in luminescence cell assay, primary screen, counter-screen for OPRM1-OPRD1 heterodimer inverse agonist project, full-deck HTS | 5-hydroxytryptamine receptor 5A (Homo sapiens), P47898 | HTR5A cell line, inverse agonism | inhibition, % at 9.3 µM | hit rate 0.083% among 340,000 | AID 504634, 2011; in the data active = inhibition mostly above about 23%, no sharp cut-off; inactive = mostly below about 18%;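 note: 0% = cells with DMSO and 100% = no-cell wells with DMSO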
PolyA inh: polyadenylation inhibitors in yeast reporter cells, primary screen, luminescence, S. cerevisiae; hit rate 0.02% among 300,000; activity score, % at 12 µM; S. cerevisiae SKY197-pL101 polyadenylation reporter, beta-gal luminescence; efflux-impaired pdr1/pdr3 knockout yeast; score 100 = 6 SD above DMSO; AID 1875, 2009;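 active = lowest replicate activity score at least 50, where 100 means six control SD above control mean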;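 note: yeast exposed to compound for 9 h at 30 °C; higher score means more reporter readthrough which indicates perturbed polyadenylation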
NALP1 inh: NALP1 inflammasome inhibitors in reconstituted yeast, colorimetric, S. cerevisiae, triplicate retest | S. cerevisiae NALP1/ASC/caspase-1 growth, X-gal OD620, 72 h | hit rate 0.61% among 280,000 | AID 2071, 2009 | inhibition, % at 10 µM; in the data active = inhibition mostly above about 24%, no sharp cut-off; inactive = mostly below about 32%
OPRM1-OPRD1 inv: inverse agonists of MOR-DOR heterodimerization, primary screen, cell-based, luminescence; inhibition, % at 9.3 µM; hit rate 0.21% among 340,000; cell-based MOR-DOR heterodimer luminescence, inverse agonism; AID 504357, 2011; Mu-type opioid receptor (Homo sapiens) + Delta-type opioid receptor (Homo sapiens), …; in the data active = inhibition above about 22%, passing the limit was not always enough;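 note: 0% = cells with DMSO and 100% = wells without cells with DMSO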
MOR-DOR ag-2: OPRM1-OPRD1 heterodimerization promoters, counter-screen for HTR5A agonist project, cell-based, luminescence | shares compounds with HTR5A ag | U2OS counter-screen cells, complementation luminescence, 3 h | activation, % at 9.3 µM | hit rate 13% among 800 | AID 504913, 2011
HTR5A ag confirm: HTR5A agonists, retest of hits, confirmation, cell-based, luminescence. HTR5A agonist cell assay. hit rate 17% among 800. shares compounds with HTR5A ag. activation, % at 9.3 µM; in the data active = activation above about 17%;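 note: 0% = cells with vehicle only and 100% = full reference agonist response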
Numbers without * were called inactive; ? = inconclusive; / = not tested or not shown. Only some compounds are listed: those with a hit (about 1.6% of all), similar ones and a draw of the others. Cut-off read from the data, not from the text of the source, unless noted: active = activation above about 18%; inactive = the rest.

SMILES	HTR5A ag	MOR-DOR ag-1	HTR5A inv ctr	PolyA inh	NALP1 inh	OPRM1-OPRD1 inv	MOR-DOR ag-2	HTR5A ag confirm
CC[C@@]12C(=O)N(c3cccc(F)c3)C(=O)N1[C@H](c1ccc(Cl)cc1)[C@@H]1C(=O)N(C3CCCCC3)C(=O)[C@@H]12	15*	8	-10	-5	/	-47	19*	11
COCCn1c(SCC(=O)Nc2cc(C)on2)nc2ccccc2c1=O	4	-5	-10	/	/	18	/	/
COc1cccc(-c2csc(NC3OC(=O)c4c3ccc(OC)c4OC)n2)c1 (stereo unspecified)	/	/	/	1	6	/	/	/
CCc1nnc(NC(=O)CSc2nc3cc(OC)c(OC)cc3cc2C)s1	3	-1	-9	-22	-6	6	/	/
COc1cccc(NC(=O)c2cc(-c3ccncc3)nc3c(C)cc(C)cc23)c1	16*	7	-9	-1	-6	-32	6	8
CCOC(=O)C1=C(COC(=O)/C=C/c2ccco2)NC(=O)NC1C (stereo unspecified)	16*	4	3	0	/	-23	4	0
O=C(NCCc1c[nH]c2ccccc12)c1cc([N+](=O)[O-])cc([N+](=O)[O-])c1	65*	2	-252	1	1	-13	6	69*
COc1ccc(C2CC23N=C(c2ccccc2)OC3=O)cc1 (stereo unspecified)	0	-1	-29	-2	31	7	/	/
COc1ccc(CNC(=O)C2CCCN(S(=O)(=O)c3c(C)noc3/C=C/N(C)C)C2)cc1 (stereo unspecified)	-5	-1	-1	4	3	5	/	/
c1ccc(Cc2nnc(-c3ccccc3)o2)cc1	16*	16	-47	?	3	-87	5	1
Cc1ccc(C2=NS(=O)(=O)N(C)C(C(=O)N3CCOCC3)=C2)cc1	-1	-1	3	10	4	7	/	/
COc1cc(Cl)c(C)cc1NC(C)C(=O)Nc1cc(C(F)(F)F)ccc1N1CCOCC1 (stereo unspecified)	-3	0	3	6	35	-2	/	/
Clc1ccc(N2CCN(c3cnc4ccccc4n3)CC2)cc1	4	1	-12	-7	49	-4	/	/
COc1cc(C(=O)NCC(=O)N/N=C/c2ccc(OC(=O)c3ccco3)cc2)cc(OC)c1OC	22*	-2	-9	5	-9	11	1	4
CC(C)(C)C(=O)NCCc1nc2ccccc2n1CC(=O)c1ccc(Cl)cc1	3	0	2	6	23	-2	/	/
CN(Cc1ccccc1F)C(=O)c1ccccc1Sc1ccccc1C#N	-2	-3	11	-9	15	15	/	/
COc1ccc(-c2cn(-c3ccc(C)c(C)c3)c(=S)[nH]2)cc1OC	2	-1	-8	13	-7	4	/	/
Cc1cccc2c(=O)n3c(cc12)-c1[nH]c2ccccc2c1CC3	15*	15	-57	/	/	-65	3	-1
CC1CN(c2nc3ccccc3nc2SCC(=O)Nc2ccc(F)cc2)CC(C)O1 (stereo unspecified)	4	6	-13	3	17	-38	/	/
COc1cccc(C2CC(=O)Nc3cc4c(cc32)CCC4)c1 (stereo unspecified)	15*	0	-42	-28	11	1	54*	-1
COc1ccc(CN2C3CCCC2CC(NC(=O)Nc2cccc(C)c2)C3)cc1 (stereo unspecified)	17*	0	17	7	10	0	1	7
O=C(Nc1ccccc1C(=O)O)c1ccc2ccccc2n1	26*	-3	-66	15	1	13	52*	3
COc1ccccc1N(CC(=O)NCc1ccco1)S(C)(=O)=O	3	-2	-8	6	0	9	/	/
Cc1nc(-c2ccc(C#N)cc2)cs1	15*	1	-13	5	9	-4	13	4
C#CCOCCOCCOCCNc1nc(N2CCN(C(=O)C([C@@H](C)CC)n3cc(C(N)COC(=O)C(F)(F)F)nn3)CC2)nc(N2CCN(C(=O)[C@H](CCCCN)n3cc(C(N)[C@H](C)CC)nn3)CC2)n1 (stereo partly specified)	/	/	/	6	/	/	/	/
C=CCNC(=O)c1onc(CSc2ccc(F)cc2)c1C(=O)NCC=C	22*	1	-64	-5	/	-6	1	-1
COC(=O)c1ccc(NC(=O)COc2cccc3c2OC(C)(C)C3)cc1	40*	4	-104	-16	/	-28	3	44*
